Screens: PubChem BioAssay, National Center for Advancing Translational Sciences (NCATS)
Shown is part of a subset that was picked to be rich in hits.
AmpC no deterg – qHTS Inhibitors of AmpC Beta-Lactamase (assay without detergent); 0.52% of 330,000 active; AmpC nitrocefin hydrolysis, absorbance 480 nm, 0.0001% Triton; Potency, µM (top dose mostly 57.1 µM), without a hit: at the highest dose activity change, negative = inhibition, hits mostly inhibitors; P00811;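 also: potency is read from the fitted curve at half-maximal effect; plate controls were no compound for no effect and no enzyme for full effect; nearly all actives have a fitted effect of over 20% in size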
Target sequence (P00811 whole entry, looked up): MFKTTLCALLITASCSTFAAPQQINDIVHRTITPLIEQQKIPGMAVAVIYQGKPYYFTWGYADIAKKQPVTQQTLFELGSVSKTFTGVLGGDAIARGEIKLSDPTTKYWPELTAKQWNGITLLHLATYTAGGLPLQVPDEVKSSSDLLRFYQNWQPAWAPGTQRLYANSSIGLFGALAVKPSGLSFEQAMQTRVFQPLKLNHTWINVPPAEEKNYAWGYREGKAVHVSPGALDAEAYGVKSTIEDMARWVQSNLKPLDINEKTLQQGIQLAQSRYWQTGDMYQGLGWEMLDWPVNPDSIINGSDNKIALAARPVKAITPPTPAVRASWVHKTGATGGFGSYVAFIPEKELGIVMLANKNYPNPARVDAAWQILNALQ
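20 mM phosphate pH 7.0 + 0.01% (detergent screen) or 0.0001% Triton X-100; 5.3 nM AmpC reagent; cpd preinc 15 min RT; nitrocefin (800 uM stock) to start; A480 q20 s × 4 min; Activity was normalised to no-enzyme and no-compound control wells.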
AmpC detergent – qHTS Inhibitors of AmpC Beta-Lactamase (assay with detergent); 0.041% of 370,000 active; P00811; AmpC hydrolysis of nitrocefin, absorbance 480 nm, 0.01% Triton; Potency, µM (highest dose often 114 µM), without a hit: at the highest dose activity change, negative = inhibition, actives largely listed as inhibitors;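 also: potency is read from the fitted curve at half-maximal effect; 0% = no-compound wells and -100% = no-enzyme wells; nearly all actives have a fitted effect of over 25% in size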
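AmpC (5.3 nM in the dispensed reagent) in 20 mM phosphate pH 7.0 with 0.01% (detergent screen) or 0.0001% Triton X-100 was preincubated with compounds for 15 min at room temperature. Nitrocefin was then added from an 800 uM solution, and hydrolysis was followed at 480 nm.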
AMA1 RON2 block – qHTS for Inhibitors of AMA1-RON; Towards Development of Antimalarial Drug Lead: Primary Screen. AlphaScreen AMA1-biotinylated RON2 peptide binding. Potency, µM (titrated, usually from 58.2 µM), without a hit: at the highest dose activity change, negative = inhibition, most hits filed as inhibitors. 0.2% of 360,000 active;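 also: potency is read from the fitted curve at half-maximal effect; 0% = vehicle wells and -100% = peptide control; nearly all actives have a fitted effect of over 45% in size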
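AMA1 (3D7) with his tag at 25 nM final met compounds first, then biotinylated RON2 peptide at 25 nM; detection used donor plus acceptor beads, 10 µg/mL apiece, read by AlphaScreen after 30 min at room temperature.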
Cycloheximide cs – Cycloheximide Counterscreen for Small Molecule Inhibitors of Shiga Toxin. cell reporter, cycloheximide protein synthesis inhibition counterscreen. max response, %. 12% of 300,000 active. AID 2314, 2010; in the data active = max response mostly above about 13%, no sharp cut-off; inactive = mostly below about 14%; also: read at 38.3 µM for the half of the compounds with a filed dose; 0% is about no effect
Shiga toxin inh – A qHTS for Small Molecule Inhibitors of Shiga Toxin. Vero cells, Shiga toxin protein synthesis inhibition reporter. inhibition, % at 38.7 µM. 9.2% of 290,000 active; in the data active = inhibition mostly above about 28%, no sharp cut-off; inactive = mostly below about 43%; also: 0% is about no effect
SARS PLpro yeast – qHTS of Yeast-based Assay for SARS-CoV PLP; S. cerevisiae expressing SARS-CoV PLpro, growth rescue; Potency, µM (top dose mostly 32.9 µM), inactives show top-dose activity, positive = growth rescue, most hits filed as activators; 0.19% of 330,000 active; AID 485353, 2010; calls by dose curve; also: potency is read from the fitted curve at half-maximal effect; 0% is about no effect; nearly all actives have a fitted effect of over 55% in size
Starred values were filed as active, the others as inactive; ? = inconclusive; . = not tested or not shown; [ ] = dose if it differs, or a comment. Unless noted, calls follow the shape of the dose curve; as a rule, active = well fitted curve in the direction sought with a large enough effect; inconclusive = small, poorly fitted or top-dose-only effect, or another doubt; inactive = no such curve, though single readings can be large; an effect the other way counts as inactive or inconclusive.

SMILES	AmpC no deterg	AmpC detergent	AMA1 RON2 block	Cycloheximide cs	Shiga toxin inh	SARS PLpro yeast
N/C(Cc1nc(-c2ccc(F)cc2)cs1)=N\O	-18%	1%	1%	22*	43*	-1%
CC(C)(C)CC(=O)NCCc1csc(-c2ccccc2)n1	20%	1%	-19%	22*	34*	-9%
Cc1ccc(N(C)C(=O)c2cnn(-c3ccccc3)c2C)c(C)c1	24%	-15%	2%	-1	.	-2%
O=C(Nc1ccncc1)C1COc2ccccc2O1 (stereo not given)	-31%	-6%	-7%	11*	49	3%
COc1ccc(NC(=O)C(OC)c2ccccc2)cc1Cl (stereo not given)	-19%	0%	12%[2.32 µM]	7	8	14%
CCc1ccc2c(c1)C(=O)c1ccccc1C2=O	-42%	2%	?	43*	14*	0%
Cc1nc(CS(=O)(=O)c2ccccc2)cc(N2CCN(c3ccccc3F)CC2)n1	1%	-6%	2%	0	6	-1%
